# Experimental data taken from the supplement of paper PMC8728848.
# Shown is part of a subset that was picked to be rich in the strongest signals.
# B1: BSR4 (Toxoplasma gondii), Q95NL6 (protein)
# chain: MVMMGSMQQRRGGLRSNARQLLAVCMSGVVFFSSGQAVADNLLEGLLHRTLQQQVEVTSRLTVAGSDAKCDFFTPATQDSPPVSGSLTLSKGRMTATFECSATQALSISTIPTNIEQNVCDPKKTTNGTVCQFGANGSAGTEVTLKDLLETDRIVNWKVNEQREESNKSQKWSLELHNEDLPLTDKAFVVGCQATSAARGTESGKTAACKLTVNVEARASSLAENNVVTCAYGKGSNPNPVEVEMSTEKNTLTINCGSDGSLQPTTYAEEYCVADSKDVNRCSTTRFVEIFPKFLKSWWVTETQKRTSATLTIPQTDLPEADQQFLVGCVPKKTAPEDPKKDKESGTETGAPTSCTVLVTVKAASSASHASPTVQILAAASSAAA
# How the values were obtained:
# Assay in all cases: glycan array binding signal (z-score within array); higher = stronger binding
# Conditions in all cases: glycan notation: IUPAC condensed, linker removed
# [1] = biological target: Fuc(a1-2)Gal(b1-3)[Fuc(a1-4)]GlcNAc
# Summary of the method: (§1)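 Glycan array data were curated from 3228 arrays in the Consortium for Functional Glycomics database and kept only where the protein sequence was available. Glycan names were converted to IUPAC-condensed notation, and columns mapping to the same glycan were averaged. The binding signal is a within-array Z-score, averaged across arrays of the same protein sequence at different concentrations or buffers and across linkers. Negative Z-scores can be read as non-binding.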
# [2] = biological target: Fuc(a1-2)Gal(b1-4)[Fuc(a1-3)]GlcNAc(b1-2)Man(a1-3)[Fuc(a1-2)Gal(b1-4)[Fuc(a1-3)]GlcNAc(b1-2)Man(a1-6)]Man(b1-4)GlcNAc(b1-4)GlcNAc
# Summary of the method: as §1
# [3] = biological target: Fuc(a1-2)[GalNAc(a1-3)]Gal(b1-4)GlcNAc(b1-2)Man(a1-3)[Fuc(a1-2)[GalNAc(a1-3)]Gal(b1-4)GlcNAc(b1-2)Man(a1-6)]Man(b1-4)GlcNAc(b1-4)GlcNAc
# Summary of the method: as §1
# [4] = biological target: Fuc(a1-3)[Gal(b1-4)]GlcNAc
# Summary of the method: as §1
# [5] = biological target: Fuc(a1-3)[Gal(b1-4)]GlcNAc(b1-4)Gal(b1-4)[Fuc(a1-3)]GlcNAc
# Summary of the method: as §1
# [6] = biological target: Gal(b1-3)[Fuc(a1-4)]GlcNAc(b1-2)Man(a1-3)[Gal(b1-3)[Fuc(a1-4)]GlcNAc(b1-2)Man(a1-6)]Man(b1-4)GlcNAc(b1-4)GlcNAc
# Summary of the method: as §1
# [7] = biological target: Gal(b1-4)GlcNAc(b1-2)Man(a1-3)[GlcNAc(b1-2)Man(a1-6)]Man(b1-4)GlcNAc(b1-4)GlcNAc
# Summary of the method: as §1
# [8] = biological target: Gal(b1-4)GlcNAc(b1-3)GalNAc
# Summary of the method: as §1
# [9] = biological target: Gal(b1-4)GlcNAc(b1-3)[GlcNAc(b1-6)]Gal(b1-4)GlcNAc
# Summary of the method: as §1
# [10] = biological target: Gal3S(b1-3)[Fuc(a1-4)]GlcNAc
# Summary of the method: as §1
# [11] = biological target: Gal3S(b1-4)[Fuc(a1-3)]Glc6S
# Summary of the method: as §1
# GalNAc(a1-3)Gal = biological target: GalNAc(a1-3)Gal
# Summary of the method: as §1
# [12] = biological target: GalNAc(b1-3)Gal(a1-6)Gal(b1-4)Glc
# Summary of the method: as §1
# Glc(b1-6)Glc = biological target: Glc(b1-6)Glc
# Summary of the method: as §1
# [13] = biological target: GlcNAc(a1-4)Gal(b1-4)GlcNAc(b1-3)Gal(b1-4)GlcNAc(b1-3)Gal(b1-4)GlcNAc
# Summary of the method: as §1
# [14] = biological target: GlcNAc(a1-4)Gal(b1-4)GlcNAc(b1-3)Gal(b1-4)[Fuc(a1-3)]GlcNAc(b1-3)Gal(b1-4)[Fuc(a1-3)]GlcNAc
# Summary of the method: as §1
# [15] = biological target: GlcNAc(b1-2)Gal(b1-3)GalNAc
# Summary of the method: as §1
# [16] = biological target: GlcNAc(b1-2)Man(a1-3)[GlcNAc(b1-2)Man(a1-6)]Man(b1-4)GlcNAc(b1-4)[Fuc(a1-6)]GlcNAc
# Summary of the method: as §1
# GlcNAc(b1-3)Gal = biological target: GlcNAc(b1-3)Gal
# Summary of the method: as §1
# [17] = biological target: GlcNAc(b1-3)Gal(b1-3)GalNAc
# Summary of the method: as §1
# [18] = biological target: Neu5Ac(a2-3)Gal(b1-3)[Neu5Ac(a2-6)]GalNAc
# Summary of the method: as §1
# [19] = biological target: Neu5Ac(a2-3)Gal(b1-4)GlcNAc(b1-3)Gal(b1-4)[Fuc(a1-3)]GlcNAc
# Summary of the method: as §1
# [20] = biological target: Neu5Ac(a2-3)Gal(b1-4)[Fuc(a1-3)]GlcNAc(b1-3)GalNAc
# Summary of the method: as §1
# [21] = biological target: Neu5Ac(a2-3)Gal(b1-4)[Fuc(a1-3)]GlcNAc(b1-6)[Gal(b1-3)]GalNAc
# Summary of the method: as §1
# [22] = biological target: Neu5Ac(a2-3)Gal6S(b1-4)GlcNAc
# Summary of the method: as §1
# [23] = biological target: Neu5Ac(a2-6)Gal(b1-4)GlcNAc(b1-2)Man(a1-3)[GlcNAc(b1-2)Man(b1-4)GlcNAc(b1-2)Man(a1-6)]Man(b1-4)GlcNAc(b1-4)GlcNAc
# Summary of the method: as §1
# [24] = biological target: Neu5Ac(a2-6)GlcNAc(b1-4)GlcNAc(b1-4)GlcNAc
# Summary of the method: as §1
# [25] = biological target: Neu5Ac9Ac(a2-3)Gal(b1-4)GlcNAc
# Summary of the method: as §1
# [26] = biological target: Neu5Gc(a2-3)Gal(b1-4)GlcNAc
# Summary of the method: as §1
binder,measurement,setting,value
B1,glycan array binding signal (z-score),[1],0.187
same,glycan array binding signal (z-score),[2],1.41
same,glycan array binding signal (z-score),[3],-0.071
same,glycan array binding signal (z-score),[4],0.23
same,glycan array binding signal (z-score),[5],1.44
same,glycan array binding signal (z-score),[6],1.39
same,glycan array binding signal (z-score),[7],-0.349
same,glycan array binding signal (z-score),[8],0.454
same,glycan array binding signal (z-score),[9],0.261
same,glycan array binding signal (z-score),[10],5.04
same,glycan array binding signal (z-score),[11],0.993
same,glycan array binding signal (z-score),GalNAc(a1-3)Gal,-0.538
same,glycan array binding signal (z-score),[12],-0.617
same,glycan array binding signal (z-score),Glc(b1-6)Glc,-0.765
same,glycan array binding signal (z-score),[13],-0.25
same,glycan array binding signal (z-score),[14],1.8
same,glycan array binding signal (z-score),[15],0.324
same,glycan array binding signal (z-score),[16],7.79
same,glycan array binding signal (z-score),GlcNAc(b1-3)Gal,-0.636
same,glycan array binding signal (z-score),[17],1.23
same,glycan array binding signal (z-score),[18],0.026
same,glycan array binding signal (z-score),[19],0.289
same,glycan array binding signal (z-score),[20],3.61
same,glycan array binding signal (z-score),[21],1.73
same,glycan array binding signal (z-score),[22],-0.227
same,glycan array binding signal (z-score),[23],-0.667
same,glycan array binding signal (z-score),[24],-0.434
same,glycan array binding signal (z-score),[25],0.407
same,glycan array binding signal (z-score),[26],-0.102
